Assay outcomes as filed in PubChem.
Most compounds without a hit are left out; they make up all but 1.5% or so of the library.
Mtb hypoxia inh: Mtb hypoxia fluorescent reporter inhibition; M. tuberculosis hypoxia-regulated fluorescent reporter, fluorescence; fluorescence inhibition, % (test concentration not listed); actives 0.1% (n = 300,000); AID 1159583; in the data active = fluorescence inhibition mostly above about 23%, no sharp cut-off; inactive = mostly below about 17%
MazEF act: increases E. coli MazEF RNase cleavage of RNA; P0AE70; FAM/BHQ RNA-DNA oligo cleavage fluorescence, 5 h; activation, % at 20 µM; actives 0.32% (n = 350,000); AID 504720; in the data active = activation above about 50%
Target sequence (P0AE70 whole entry, looked up): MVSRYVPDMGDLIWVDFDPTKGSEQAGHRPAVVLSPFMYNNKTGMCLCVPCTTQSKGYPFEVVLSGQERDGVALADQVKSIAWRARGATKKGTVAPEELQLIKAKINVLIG
VHR inh abs: DUSP3 (human) phosphatase inhibition | actives 0.52% (n = 290,000) | recombinant VHR phosphatase, pNPP absorbance | P51452 | inhibition, % at 13.3 µM | AID 1654; in the data active = inhibition above about 50%
Target sequence (P51452 whole entry, looked up): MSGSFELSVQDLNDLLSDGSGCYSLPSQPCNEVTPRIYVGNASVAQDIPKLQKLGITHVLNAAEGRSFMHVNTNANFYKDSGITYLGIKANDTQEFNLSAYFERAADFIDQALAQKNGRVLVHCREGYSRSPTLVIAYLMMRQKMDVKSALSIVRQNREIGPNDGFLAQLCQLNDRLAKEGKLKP
3CLpro inhibitor: SARS-CoV 3CLpro protease inhibition; inhibition, % at 6 µM; actives 0.14% (n = 290,000); P0C6X7; recombinant SARS-CoV 3CLpro, quenched FRET peptide cleavage; AID 1706; in the data active = inhibition above about 12%
PrPC surface inh: cell surface PrPC inhibition, primary TR-FRET screen. P04156. TR-FRET read-out. inhibition, % at 13.8 µM. actives 0.43% (n = 370,000). AID 720596; in the data active = inhibition above about 24%
PrP 5UTR inh: suppresses PrP 5' UTR mRNA reporter expression | cell-based PrP 5' UTR mRNA reporter, plate reader | AID 488862 | inhibition, % (test concentration not listed) | actives 0.35% (n = 340,000); in the data active = inhibition above about 52%
Numbers stand for hits.

For C#CCOCCOCCOCCNc1nc(N2CCN(C(=O)C(CCC(=O)O)n3cc(C(N)C(C)CC)nn3)CC2)nc(N2CCN(C(=O)C(CCC(=O)O)n3cc(C(N)C(C)CC)nn3)CC2)n1 (stereo unspecified) the results were Mtb hypoxia inh inactive.
For C[C@@]12C(=O)Nc3ccc(Cl)cc3C(=O)N1C1c3cc(Br)ccc3OCC1C2c1ccccc1 (stereo partly specified) the results were Mtb hypoxia inh inactive.
For CCN(CC)c1ccc(NC(=O)c2cnn(CC)c2)cc1 the results were MazEF act inactive, VHR inh abs inactive, 3CLpro inhibitor inactive, PrPC surface inh inactive and PrP 5UTR inh inactive.
Screening S=c1[nH]nc2ccc3ccccc3n12 returned PrPC surface inh inactive.
O=[N+]([O-])c1ccc2[nH]c(O)c(N=Nc3ccc(F)cc3)c2c1 was read as Mtb hypoxia inh inactive, MazEF act 316, VHR inh abs inactive, 3CLpro inhibitor inactive, PrPC surface inh inactive and PrP 5UTR inh inactive.
For Cc1csc(NN=Cc2ccc(O)c([N+](=O)[O-])c2)n1 the results were Mtb hypoxia inh inactive.
Screening CCC(CC)NC(=O)COC(=O)CCC(=O)c1cccs1 returned Mtb hypoxia inh inactive, MazEF act inactive, VHR inh abs 52, 3CLpro inhibitor inactive, PrPC surface inh inactive and PrP 5UTR inh inactive.
`COc1ccc(OCC(=O)NN=c2oc3c(OC)cccc3cc2C(N)=O)cc1` gave Mtb hypoxia inh inactive.
`CC1CCCCN1S(=O)(=O)c1ccc([N+](=O)[O-])cc1` (stereo unspecified) gave Mtb hypoxia inh inactive, MazEF act inactive, VHR inh abs inactive, 3CLpro inhibitor inactive, PrPC surface inh inactive and PrP 5UTR inh inactive.
Screening NC(=O)C[C@H](NC(=O)c1ccc(Cl)cc1)C(=O)OCc1ccccc1 returned Mtb hypoxia inh 28, MazEF act inactive, PrPC surface inh inactive and PrP 5UTR inh inactive.
`Cc1ccc(-c2nc(C(Cl)Cl)c3ccccc3n2)cc1` gave Mtb hypoxia inh inactive, MazEF act inactive, VHR inh abs inactive, 3CLpro inhibitor inactive, PrPC surface inh inactive and PrP 5UTR inh inactive.
Screening CCOC(=O)[C@]12Cc3ccc(C)cc3[C@H]1N(C1CCCCC1)C(=O)c1cc(OC)ccc12 returned PrPC surface inh 36.
For CCn1c(SCC(=O)N2CCc3ccccc32)nnc1-c1ccncc1 the results were Mtb hypoxia inh inactive, MazEF act inactive, VHR inh abs inactive, 3CLpro inhibitor inactive, PrPC surface inh inactive and PrP 5UTR inh inactive.
For Cc1cc(C)cc(NC(=O)c2nccnc2C(=O)O)c1 the results were Mtb hypoxia inh inactive, MazEF act inactive, VHR inh abs inactive, 3CLpro inhibitor inactive, PrPC surface inh inactive and PrP 5UTR inh inactive.
For COc1ccc2cc(C=NNC(=O)CN(c3ccccc3)S(=O)(=O)c3ccccc3)c(Cl)nc2c1 the results were Mtb hypoxia inh inactive.
`O=C1C=CC2=C3c4cc(O)c(O)cc4CC3(O)COC2=C1O` (stereo unspecified) gave MazEF act inactive, PrPC surface inh 25 and PrP 5UTR inh inactive.
CC(C)CC(C(=O)NC1CCCCC1)N(Cc1ccccc1)C(=O)c1snc(C(N)=O)c1N (stereo unspecified) was read as Mtb hypoxia inh inactive, MazEF act inactive, VHR inh abs 58, 3CLpro inhibitor inactive, PrPC surface inh inactive and PrP 5UTR inh inactive.
Screening COC(=O)C1=C(c2ccc(-c3ccccc3)c(F)c2)CC2CCC1N2C(=O)NC1Cc2ccccc2C1 (stereo unspecified) returned Mtb hypoxia inh inactive.
Screening CN(C)S(=O)(=O)NCCNC(=O)c1cc(OCC(F)(F)F)ccc1OCC(F)(F)F returned Mtb hypoxia inh inactive, MazEF act inactive, VHR inh abs inactive, 3CLpro inhibitor inactive, PrPC surface inh inactive and PrP 5UTR inh inactive.
Screening C=CCOC(=O)C1=C(C)NC(=O)NC1C=Cc1ccccc1 (stereo unspecified) returned Mtb hypoxia inh inactive.
Screening O=c1[nH]c(N/N=C\c2ccc(F)cc2)nc2ccccc12 returned MazEF act 56, VHR inh abs 57, 3CLpro inhibitor inactive, PrPC surface inh inactive and PrP 5UTR inh inactive.
Screening CCN1C(C#N)=C(C#N)N=C(C)CC1(C)C returned Mtb hypoxia inh inactive, MazEF act inactive, VHR inh abs 52.9, 3CLpro inhibitor inactive, PrPC surface inh inactive and PrP 5UTR inh inactive.
Screening COc1ccc(CC(=O)NN=Cc2cccnc2)cc1OC returned Mtb hypoxia inh inactive.
Screening CN(C)c1ccc2nc3ccc(=[N+](C)C)cc-3sc2c1 returned Mtb hypoxia inh 99, MazEF act inactive, VHR inh abs inactive, 3CLpro inhibitor inactive, PrPC surface inh inactive and PrP 5UTR inh inactive.
`Cc1ccc(NC(=O)c2ccc3nc(N4CCOCC4)sc3c2)c(Cl)c1` gave Mtb hypoxia inh inactive, MazEF act inactive, VHR inh abs 56, 3CLpro inhibitor inactive, PrPC surface inh inactive and PrP 5UTR inh inactive.
`CC(=NNC(=O)c1cc(-c2ccc(C)s2)[nH]n1)c1ccncc1` gave Mtb hypoxia inh inactive.
For O=C1CN(C(=O)CNCc2ccccc2)c2ccccc2N1 the results were Mtb hypoxia inh inactive, MazEF act inactive, VHR inh abs 52, 3CLpro inhibitor inactive, PrPC surface inh inactive and PrP 5UTR inh inactive.
COc1cc(-c2nnc(-c3cccnc3)o2)cc(OC)c1OC was read as Mtb hypoxia inh inactive, MazEF act inactive, VHR inh abs inactive, 3CLpro inhibitor inactive, PrPC surface inh inactive and PrP 5UTR inh inactive.
`COC(=O)C1=C(c2ccc(OCc3ccccc3)cc2)CC2CCC1N2C(=O)NCc1ccccc1` (stereo unspecified) gave Mtb hypoxia inh inactive.
CCCN(CC(=O)Nc1ccccc1C)C(=O)CCl was read as Mtb hypoxia inh 35, MazEF act inactive, VHR inh abs inactive, 3CLpro inhibitor inactive, PrPC surface inh inactive and PrP 5UTR inh inactive.
Screening COc1ccc(C(C(=O)NCCC(C)C)N(CCO)C(=O)c2snc(C(N)=O)c2N)cc1 (stereo unspecified) returned Mtb hypoxia inh inactive, MazEF act inactive, VHR inh abs 53, 3CLpro inhibitor inactive, PrPC surface inh inactive and PrP 5UTR inh inactive.
Screening CCOC(=O)c1[nH]cnc1C(=O)NC(C)c1ccccc1 (stereo unspecified) returned Mtb hypoxia inh inactive.
`C=CCN1C(=O)/C(=C2/Sc3ccccc3N2CCCS(=O)(=O)O)SC1=S` gave MazEF act inactive, VHR inh abs 50, 3CLpro inhibitor inactive, PrPC surface inh inactive and PrP 5UTR inh inactive.
For O=C(c1ccco1)N1CCN(C(=NS(=O)(=O)c2cccs2)c2ccccc2Cl)CC1 the results were Mtb hypoxia inh inactive.
